The source of these data is PubChem BioAssay (NCI).

Each structure is given as a SMILES string. Compounds without any hit were thinned out: in the full panel of roughly 83,000, 20% have a hit.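 96-well plates, one dose, 48 hours. Percent growth reported; active if below 10.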 A number with no mark means an inactive call. Calls of active or inactive are those of the source.

This experiment concerns HCT-116 colon. As to the kind of experiment: NCI-60 one-dose screen, 48 h (100 = growth as untreated, 0 = no growth, -100 = all killed). The following applies: 10 µM unless noted.
In the case of `C[C@]12CC[C@H]3[C@@H](C[C@@H]4SC(Nc5ccccc5)=N[C@@]45CC(O)CC[C@]35C)[C@@H]1CCC2O` (stereo not given in full), the growth was -81.5% (active).
For the compound `COc1ccc(/C=C\c2cc(OC)c(OC)c(OC)c2)cc1NC(=O)/C=C/c1cc(OC)c(OC)c(OC)c1`, the growth is 44.6%.
With `O=C(N/N=C/c1ccc(N(CCCl)CCCl)cc1)c1cccc2ccccc12`, the growth was 48.1%.
As for `CC(=O)O[C@H](C[C@H](C(C)C)N(C)C(=O)[C@@H](NC(=O)[C@H]1CCCCN1C)C(C)C)c1nc(C(=O)N[C@@H](Cc2ccccc2)C[C@H](C)C(=O)O)c(CCOCc2ccccc2)s1`, the growth was -22.2% (active).
In the case of `COc1cc2c(cc1OCCCCn1c(-c3cccs3)nc3ccccc31)N=C[C@@H]1CCCN1C2=O`, the growth was 8.65% (active).
As to `C1CCC2(CC1)OOCNCOO2`, the growth was 92.8%.
Regarding `COC1=CC(=O)O[C@@H](/C=C/c2ccc3c(c2)OCO3)C1`, the growth was 105%.
In the case of `O=C(CC1(O)C(=O)Nc2ccc(Cl)cc21)c1ccc(C(=O)NCC2CCC3(CC2)OOC2(CCCCC2)OO3)cc1` (stereo not given), the growth is 41.6%.
With `C/C(=C\c1ccn(-c2ccc(N)cc2C(F)(F)F)n1)[C@@H]1C[C@@H]2O[C@]2(C)CCC[C@H](C)[C@H](O)[C@@H](C)C(=O)C(C)(C)[C@@H](O)CC(=O)O1`, the growth is 12.1%.
In the case of `O=NNc1ccccn1`, the growth is 44.4%.
For the compound `N#CC1(c2ccccc2)CCN(Cc2ccccc2)CC1`, the growth was 104%.
Then `CN(C)CCCOc1ccc2c(c1)c(C(=O)C(=O)NCCO)cn2Cc1ccccc1`, with 98.7%; and `CC12CCC=CC1CCC1C2CCC2(C)C(c3ccc(=O)oc3)CCC12O` (stereo not given), with -64.2% (active).
Turning to `CCCCOc1ccc(C(N)Cc2ccccc2)cc1` (stereo not given), the growth is 86.4%.
Take `CCC1CN1CCCCN1CC1CC` (stereo not given): the growth was 98.7%.
For `CC1(C)C(C(=O)c2cn(CCCCF)c3ccccc23)C1(C)C`, the growth is 90.4%.
To `Cc1cc(N(CCCl)CCCl)ccc1C=Nc1cccnc1` belongs 77.6%; to `COC(=O)[C@H](Cc1ccccc1)NC(=O)c1csc([C@@H](C[C@H](C(C)C)N(C)C(=O)[C@@H](NC(=O)[C@H]2CCCCN2C)C2CC2)OC(C)=O)n1`, -16.9% (active); to `[Cl][Hg][c]1cc(Br)cc(Br)c1`, 64%.
On to `COc1ccc2c(c1)c(-c1nc(-c3c[nH]c4ncccc34)cs1)cn2CCCCN1CCCCC1`, for which the growth is -98.9% (active).
`C=COC(=O)CCN1CC1`: the growth is 103%.
Then `COC(=O)[C@@H](C)C[C@H](Cc1ccccc1)NC(=O)c1csc([C@@H](C[C@H](C(C)C)N(C)C(=O)[C@@H](NC(=O)[C@H]2CCCCN2C)C2CCCCC2)OC(C)=O)n1`, with -22.1% (active).
Take `CCOC(=O)[C@@H](C)C[C@H](Cc1ccccc1)NC(=O)c1csc([C@@H](C[C@H](C(C)C)N(C)C(=O)CNC(=O)[C@H]2CCCCN2C)OC(C)=O)n1`: the growth was 3.7% (active).
With `CC1=C(CNO)C2=C(C)C3(CC3)[C@@](C)(O)C(=O)C2=C1`, the growth was 2.04% (active).
Then `C[C@]12CCc3sc(-c4ccccc4O)nc3C1=CC[C@@H]1[C@@H]2CC[C@]2(C)C(=O)CC[C@@H]12`, with 104%; and `COC(=O)[C@@H](C)C[C@H](Cc1ccc2ccccc2c1)NC(=O)c1csc([C@@H](C[C@H](C(C)C)N(C)C(=O)[C@@H](NC(=O)[C@H]2CCCCN2C)C(C)C)OC(C)=O)n1`, with 51.4%.
`COc1cccc(/C=C/[N+](=O)[O-])c1`: the growth is -60.9% (active).
Turning to `CC[C@H](C)[C@H](NC(=O)c1cccn1C)C(=O)N(C)[C@H](C[C@@H](OC(C)=O)c1nc(C(=O)N[C@@H](Cc2ccccc2)C[C@H](C)C(=O)OC)cs1)C(C)C`, the growth was -3.74% (active).
With `[Cl][Hg][n]1c(-c2ccco2)nc2ccccc21`, the growth was 99.7%.
Consider `COc1ccc2c(c1)c(-c1nc(-c3cn(C)c4ncccc34)cs1)cn2CCCCN1CCCCC1`, for which the growth is -93% (active).
